From PubChem BioAssay (NCI) come the findings set out here.

A short description of test [1]: NCI Yeast Anticancer Drug Screen. Data for the rad50 strain (AID 155).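 Note: 0% = growth of vehicle-only cultures of the same strain.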 The settings on record: S. cerevisiae rad50 strain growth inhibition; at 50.0 µM; active compounds read high. The gist of the method: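 DNA repair mutant yeast, compound exposure, growth read-out; inhibition is taken relative to vehicle.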
The nature of test [2]: NCI Yeast Anticancer Drug Screen. Data for the mec2-1 strain (AID 157). As to conditions: S. cerevisiae mec2-1 strain, at 50.0 µM, active compounds read high. The method, boiled down:
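Vehicle-treated cultures served as reference for growth inhibition of compound-exposed mec2-1 yeast.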

Test [3] is described as follows: NCI Yeast Anticancer Drug Screen. Data for the sgs1 mgt1 strain (AID 161).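 Note: 0% = growth of cultures given vehicle only.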 The settings on record: S. cerevisiae sgs1 mgt1 strain, at 50.0 µM, active compounds read high. The method, boiled down: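 Test agents were incubated with a DNA-repair-mutant yeast strain. Growth was then read and compared against vehicle-treated controls.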
Test [4] is described as follows: NCI Yeast Anticancer Drug Screen. Data for the cln2 rad14 strain (AID 165).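 Note: 0% = growth equal to vehicle treated cultures.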 The settings on record: S. cerevisiae cln2 rad14 strain, at 50.0 µM, active compounds read high. The gist of the method:
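Each compound was tested on cln2 rad14 yeast. Inhibition of growth was calculated against vehicle-exposed controls.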

A short description of test [5]: NCI Yeast Anticancer Drug Screen. Data for the bub3 strain (AID 167). The settings on record: S. cerevisiae bub3 mutant strain, at 50.0 µM, active compounds read high. The method, boiled down: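 In this screen, a yeast mutant lacking normal mitotic checkpoint function is challenged with compound. Relative growth versus vehicle gives the inhibition value.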
Test [6] is described as follows: NCI Yeast Anticancer Drug Screen. Data for the mlh1 rad18 strain (AID 175). As to conditions: S. cerevisiae mlh1 rad18 strain growth inhibition; at 50.0 µM; active compounds read high. The method, boiled down:
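Vehicle-treated cultures served as the reference for growth inhibition in a yeast strain carrying DNA damage repair alterations exposed to each compound.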

The panel holds about 79,000 compounds, 15% with a hit somewhere; the sample as a whole holds those more often. Unmarked numbers belong to inactive results. Activity calls are given as the source filed them. Cut-off read from the data, not from the text of the source: active = growth inhibition above about 70%; inactive = the rest. Where a SMILES comes first, the peptide text is derived from it. [ ]: non-standard residue; d: D form. The star is where a group is joined. pGlu = O=C1CC[CH](C(=O)O)N1; Cbz = O=C(OCc1ccccc1)*; Nva = CCC[CH](N)C(=O)O

Regarding `O=C(Cc1nccc2c1[nH]c1ccccc12)OC1C#CCSCC#C/C=C\1` (stereo not given), the growth inhibition in test [1] is -0.55%; in test [2], 17.8%; in test [3], 9.5%; in test [4], -14.7%; in test [5] it was 12.3%; in test [6] it was -1.15%.
Turning to `CC(C)CCC(=O)OCC(=O)c1ccc(-c2ccccc2)cc1`, the growth inhibition was 8.55% in test [1]; -13.1% in test [2]; 7.25% in test [3]; -1.45% in test [4]; 23.9% in test [5]; 9.1% in test [6].
In the case of `CC(C)C(C)NC(=O)C(C)(C)C(C)(C)C` (stereo not given), the growth inhibition in test [1] was -4.85%; in test [2], -6.35%; in test [3], 10.6%; in test [4], -11.2%; in test [5], -0.7%; in test [6] it was -5.55%.
Consider `CN1CCN(C(=O)Nc2ccc(N=Nc3ccccc3)cc2)CC1`, for which the growth inhibition is -9.3% in test [1]; -17.2% in test [2]; 6.1% in test [3]; -29.5% in test [4]; 16.8% in test [5]; -6.25% in test [6].
As to `COc1ccc(-n2c(=O)c(N=Nc3ccccc3)c(O)n(-c3ccccc3OC)c2=S)cc1`, the growth inhibition is 39.5% in test [1]; -13.6% in test [2]; 40.5% in test [3]; -13.7% in test [4]; 8.95% in test [5]; 15.3% in test [6].
Regarding `COc1ccc2c(c1)OC1c3ccccc3OCC21` (stereo not given), the growth inhibition is 26.1% in test [1]; 11.6% in test [2]; 15.8% in test [3]; 12.3% in test [4]; 27.9% in test [5]; 30.2% in test [6].
`CSCc1cc(C)ccc1NC(C)=O`: the growth inhibition is 0.5% in test [1]; -7.85% in test [2]; -0.75% in test [3]; -16.5% in test [4]; -13.2% in test [5]; 10.8% in test [6].
On to `CCCCCCC(C)CC(=O)O` (stereo not given), for which the growth inhibition was -4.7% in test [1]; -3.85% in test [2]; 0% in test [3]; -59% in test [4]; -7.2% in test [5]; -21% in test [6].
Consider `COc1ccc(C(O)c2ccccc2C(=O)Nc2ccccc2)cc1` (stereo not given), for which the growth inhibition in test [1] was -4.95%; in test [2] it was -9.7%; in test [3] it was -18.2%; in test [4], -21.9%; in test [5], -3.35%; in test [6], -3.9%.
Regarding `CCCC(NC(=O)OCc1ccccc1)C(=O)NC(CCSC)C(=O)O` (stereo not given) (Cbz-[Nva]-Met-OH; configuration not given here), the growth inhibition is -54.6% in test [1]; -1.6% in test [2]; -4.65% in test [3]; 11.5% in test [4]; -0.85% in test [5]; -5.95% in test [6].
`Cc1cc(C(N)=O)c(C(N)=O)c(=O)[nH]1`: the growth inhibition in test [1] is -13.1%; in test [2] it was 2%; in test [3], 0%; in test [4], -7.5%; in test [5] it was -14.2%; in test [6], 15.8%.
`CC(C)CCOc1ccc(C(N)=S)c2ccccc12`: the growth inhibition in test [1] is 80% (active); in test [2], 96.8% (active); in test [3], 96.4% (active); in test [4], 68.5%; in test [5], 84% (active); in test [6], 95.2% (active).
With `CCOC(=O)c1cc(C=O)oc1C`, the growth inhibition was 6.8% in test [1]; -4.2% in test [2]; -8.1% in test [3]; -42.6% in test [4]; 2% in test [5]; -0.75% in test [6].
As to `Cc1ccc(S(=O)(=O)c2ccc(C)cc2[N+](=O)[O-])c([N+](=O)[O-])c1`, the growth inhibition was -58.1% in test [1]; -52.1% in test [2]; -25.4% in test [3]; -6.2% in test [4]; -19.9% in test [5]; -44.6% in test [6].
Consider `O=C(O)C12C3CCC(C3)C1(C(=O)O)C1CCC2C1` (stereo not given), for which the growth inhibition in test [1] is -13.3%; in test [2] it was -13.9%; in test [3], -14.4%; in test [4], 24.3%; in test [5], -0.65%; in test [6] it was -12.2%.
As to `CCCCN(C)CC(C)O` (stereo not given), the growth inhibition in test [1] was -10.7%; in test [2] it was -12.2%; in test [3] it was -13.8%; in test [4] it was -24.3%; in test [5], 4.85%; in test [6], -22.2%.
`N/C(=N\O)c1ccccc1`: the growth inhibition in test [1] is 27.1%; in test [2] it was 0.6%; in test [3], 13.7%; in test [4], 15.3%; in test [5], 4.35%; in test [6], 23.1%.
With `N#CC1=C2CCCC(C#N)=C2CCC1`, the growth inhibition is 0.95% in test [1]; -1% in test [2]; -4.55% in test [3]; -40.1% in test [4]; -21.3% in test [5]; -13.8% in test [6].
In the case of `N=C1N=Nc2nc(CC(=O)c3ccc(Cl)cc3Cl)c(O)n21`, the growth inhibition was -9.8% in test [1]; -8.35% in test [2]; 1.05% in test [3]; -31.5% in test [4]; -11.8% in test [5]; -37.6% in test [6].
Consider `CC(NC(=O)C(Cc1cnc[nH]1)NC(=O)C1CCC(=O)N1)C(N)=O` (stereo not drawn) ([pGlu]-His-Ala-NH2; configuration not given here), for which the growth inhibition in test [1] is -15.4%; in test [2] it was -75%; in test [3], -17.3%; in test [4] it was -21.8%; in test [5] it was -12.7%; in test [6] it was -25.9%.
